# The list is not random: actives were taken first. Their share in the collection is about 4.5%.
# 697 NFkB inh: inhibitors of the PMA/ionomycin-induced NF-kB reporter in 697 B cells; AID 435022; 697 B-cell NF-kB luciferase reporter, 16 h; 0.33% of 330,000 active; inhibition, % at 4 µM; in the data active = inhibition above about 35%
# Mdm2-MdmX inh: inhibitors of human Mdm2/MdmX interaction | O15151+Q00987 | SaOS-2 split-luciferase Mdm2/MdmX complementation, luminescence | inhibition, % at 8 µM | 3% of 330,000 active | AID 485346;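 active = inhibition of at least 50% at 8 µM in the primary screen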
# Target sequence (O15151 whole entry, looked up): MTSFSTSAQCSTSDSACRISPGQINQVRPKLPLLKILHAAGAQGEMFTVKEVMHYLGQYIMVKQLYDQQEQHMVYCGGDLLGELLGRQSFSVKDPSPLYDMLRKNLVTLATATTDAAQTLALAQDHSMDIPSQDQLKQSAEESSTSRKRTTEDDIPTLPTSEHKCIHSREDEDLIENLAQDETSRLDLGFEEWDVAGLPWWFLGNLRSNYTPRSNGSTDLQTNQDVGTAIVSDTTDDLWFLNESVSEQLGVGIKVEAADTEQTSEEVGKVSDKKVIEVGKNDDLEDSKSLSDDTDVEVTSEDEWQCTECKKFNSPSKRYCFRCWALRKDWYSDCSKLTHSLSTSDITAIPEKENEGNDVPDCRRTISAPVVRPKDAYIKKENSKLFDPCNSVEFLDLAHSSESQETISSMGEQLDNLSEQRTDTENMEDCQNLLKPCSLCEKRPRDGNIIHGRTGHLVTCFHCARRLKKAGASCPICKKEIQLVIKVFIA
# Target sequence (Q00987 whole entry, looked up): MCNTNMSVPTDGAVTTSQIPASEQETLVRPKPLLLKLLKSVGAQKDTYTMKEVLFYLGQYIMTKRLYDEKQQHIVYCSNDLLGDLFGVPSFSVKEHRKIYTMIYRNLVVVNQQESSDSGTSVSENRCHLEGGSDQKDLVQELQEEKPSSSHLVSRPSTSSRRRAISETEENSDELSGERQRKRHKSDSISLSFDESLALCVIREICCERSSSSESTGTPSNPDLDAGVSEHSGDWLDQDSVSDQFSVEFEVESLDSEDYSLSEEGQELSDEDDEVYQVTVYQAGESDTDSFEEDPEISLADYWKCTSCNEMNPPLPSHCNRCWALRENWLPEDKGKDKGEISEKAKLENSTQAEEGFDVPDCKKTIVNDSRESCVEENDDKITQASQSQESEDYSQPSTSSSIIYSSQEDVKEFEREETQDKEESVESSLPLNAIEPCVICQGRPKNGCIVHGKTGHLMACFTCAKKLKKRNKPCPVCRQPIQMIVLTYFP
# aSyn UTR inh: 5' untranslated region of α-synuclein, MLPCN primary screen; alpha-synuclein 5'UTR reporter, inhibitor activity; inhibition, % (tested at 7.5 µM); 0.82% of 300,000 active; in the data active = inhibition above about 60%;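 note: H4 neuroglioblastoma cells stably carrying SNCA 5'UTR luciferase fusion; 0% = DMSO wells and 100% = positive control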
# Gli-Sufu block: antagonists of Gli-Sufu signaling; Sufu-KO-LIGHT fibroblasts, Gli luciferase reporter luminescence; inhibition, % at 5 µM; 0.74% of 340,000 active;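 active = inhibition above about 55%, limit read from the data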;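 note: 0% = DMSO-treated cells and 100% = wells with medium but no cells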
# CSC inhib: cancer stem cell inhibition. cancer stem cell-like cells viability, luminescence. 1.1% of 300,000 active. inhibition, % at 7.5 µM; in the data active = inhibition above about 75%; tested in HMLE shEcad cells
# Jurkat NFkB inh: lowers PMA/ionomycin-induced NF-kB signal in Jurkat cells; inhibition, % at 4 µM; PMA/ionomycin-induced NF-kB luciferase reporter, luminescence; 0.53% of 330,000 active; in the data active = inhibition above about 50%
# 697 NFkB conf: inhibitors of the PMA/ionomycin-induced NF-kB reporter in 697 B cells, retest. shares compounds with 697 NFkB inh. 697 B-cell NF-kB luciferase, 16 h. inhibition, % at 4 µM. 35% of 2,000 active. AID 449746; in the data active = inhibition mostly above about 28%, no sharp cut-off; inactive = mostly below about 22%
# Mdm2 MdmX conf: confirmation of human Mdm2/MdmX interaction inhibitors; shares compounds with Mdm2-MdmX inh; Mdm2-MdmX binding, luminescent assay; inhibition, % at 8 µM; 55% of 10,000 active; in the data active = inhibition above about 40%
# FLuc counter: counter-screen for Mdm2/MdmX inhibitors: full-length luciferase; shares compounds with Mdm2-MdmX inh; SaOS-2 full-length luciferase counterscreen, luminescence; inhibition, % at 8 µM; 77% of 6,200 active; AID 504607;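 active = mean inhibition at 8 µM reaching about 37%, which flags the compound as non-specific, limit read from the data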;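 note: p53-null SaOS-2 cells with luciferase driven by a doxycycline-inducible promoter; compound on cells about two nights before reading with doxycycline added after day one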
# Gli antag conf: Gli-SUFU antagonism confirmation, single concentration; Sufu-KO-LIGHT cells, Gli luciferase reporter, luminescence; inhibition, % at 5 µM; AID 602428; shares compounds with Gli-Sufu block; 40% of 2,500 active;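 active = mean inhibition at 5 µM reaching about 45%, limit read from the data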;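 note: plate controls were DMSO-treated cells for no effect and wells lacking cells for full effect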
# SufuKO cytotox: counter-screen for Gli-SUFU antagonists: cytotoxicity. AID 651994. 32% of 2,500 active. Sufu-KO-LIGHT cells cytotoxicity, ATP luminescence. shares compounds with Gli-Sufu block. cytotoxicity, % at 5 µM;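 active = mean cytotoxicity at 5 µM above about 25%, limit read from the data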;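 note: cells exposed to compound overnight for roughly 16 to 18 hours; plate controls were DMSO wells with cells for no effect and medium without cells for full effect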
# Wnt3a cs: inhibits Wnt3a reporter, counter-screen for Gli-SUFU antagonists; shares compounds with Gli-Sufu block; inhibition, % at 6.25 µM; 20% of 2,500 active; Wnt-LIGHT cells, Wnt3a-driven luciferase reporter, luminescence; AID 651995;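 active = mean inhibition above about 25%, limit read from the data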
# An asterisk follows results filed as active; i = inactive; / = no result shown.
SMILES,697 NFkB inh,Mdm2-MdmX inh,aSyn UTR inh,Gli-Sufu block,CSC inhib,Jurkat NFkB inh,Mdm2 MdmX conf,others
COc1ccc(-n2c(-c3ccc(Cl)cc3)c[n+]3c2CCc2ccccc2-3)cc1,56*,18,-15,85*,-1,21,/,697 NFkB conf=92*;Gli antag conf=86*;SufuKO cytotox=28*;Wnt3a cs=13
O=S(=O)(NCCc1ccccc1)c1ccc(F)cc1,-1,11,8,52,-5,4,/,Gli antag conf=36;SufuKO cytotox=25;Wnt3a cs=-13
O=C(CCCc1nc(-c2ccccc2Cl)no1)NC1CCCC1,74*,2,99*,64*,/,1,/,697 NFkB conf=78*;Gli antag conf=57*;SufuKO cytotox=-1;Wnt3a cs=93*
Cc1ccc(S(=O)(=O)N2CCN(S(=O)(=O)N3CCCCCC3)CC2)cc1,-27,-20,18,3,-4,0,/,
O=C1CCC2S/C(=C/Nc3ccc(C(F)(F)F)cc3)C(=O)N12 (stereo not drawn),81*,14,99*,58*,-4,30,/,697 NFkB conf=49*;Gli antag conf=60*;SufuKO cytotox=2;Wnt3a cs=106*
Cc1ccc(N2CC(C(=O)Nc3c4c(nn3C(C)(C)C)CS(=O)(=O)C4)CC2=O)cc1 (stereo not drawn),14,-7,17,8,5,0,/,
NCC(=O)Nc1ccc(Cl)cc1C(=O)c1ccc[nH]1,29,64*,-23,52,/,-2,66*,FLuc counter=40*;Gli antag conf=33;SufuKO cytotox=0;Wnt3a cs=11
Cc1cnc(C(=O)OCc2csc(CC(=O)Nc3ccccc3C)n2)cn1,4,21,4,-11,4,1,/,
CC(=O)c1cccc(NC(=O)COC(=O)Cn2cnc3ccccc32)c1,9,7,/,-6,-16,3,/,
COc1ccc(C(=O)Nc2cccc(NC(=O)c3ccc(OC)c(OC)c3)n2)cc1OC,39*,55*,-17,-10,20,41,49*,697 NFkB conf=47*;FLuc counter=89*
CCc1ccc(/C=C2\SC(=S)N(CCCC(=O)Nc3ccccn3)C2=O)cc1,76*,85*,73*,35,6,14,73*,697 NFkB conf=58*;FLuc counter=53*
CC(=O)/C(C#N)=C1\NC(=O)C(Cc2ccc(C)c(Cl)c2)S1 (stereo not drawn),i,79*,36,7,45,3,78*,697 NFkB conf=-492;FLuc counter=32
Cc1ccc(N=CC2=C(O)CC(c3ccc(Cl)cc3)CC2=O)cc1 (stereo not drawn),-2,13,-16,53,20,13,/,Gli antag conf=26;SufuKO cytotox=10;Wnt3a cs=20
COc1ccc(OC)c(CNS(=O)(=O)c2cc(-c3cc(C)no3)ccc2OC)c1,9,-2,9,5,7,18,/,
CCOc1ccc(-n2c(-c3ccccc3)c[n+]3c2CCCCC3)cc1,63*,27,-10,86*,23,17,/,697 NFkB conf=64*;Gli antag conf=90*;SufuKO cytotox=25*;Wnt3a cs=40*
CC[n+]1c(/C=C/Nc2ccccc2)oc2ccccc21,9,36,-37,24,-2,9,/,
CCCCCCCN1CCC(=O)N([C@H](CO)CC(C)C)CC1,-2,6,-6,15,7,3,/,
Nc1ccc(-c2cc3ccccc3oc2=O)cc1,61*,52*,106*,61*,4,-23,30,697 NFkB conf=48*;FLuc counter=45*;Gli antag conf=72*;SufuKO cytotox=9;Wnt3a cs=103*
CCOC(=O)/C(C#N)=C/c1cc(C)n(-c2ccccc2)c1C,-289,52*,-58,-21,-10,-81,66*,697 NFkB conf=-115;FLuc counter=170*
CCn1c2ccccc2c2cc(NC(=O)N3CCOCC3)ccc21,-35,-5,-84,-36,-15,-72,/,
O=C(O)[C@@H]1CCCN1S(=O)(=O)c1cccc2cccnc12,13,26,/,-9,-5,-20,/,
Cc1ccc(Nc2nc(N/N=C\c3ccc4c(c3)OCO4)nc(N3CCOCC3)n2)cc1,56*,65*,-30,56*,54,-28,57*,697 NFkB conf=42*;FLuc counter=78*;Gli antag conf=50*;SufuKO cytotox=35*;Wnt3a cs=-75
CC(C)(CO)NCC(O)Cn1cc(C=O)c2ccccc21 (stereo not drawn),16,8,-11,53,-7,9,/,Gli antag conf=20;SufuKO cytotox=7;Wnt3a cs=1
Cc1nc(SC(C)C(=O)NCC2CCCO2)c2cc(-c3ccccc3)sc2n1 (stereo not drawn),i,97*,-107,-17,48,-67,96*,697 NFkB conf=i;FLuc counter=55*
CC1CCN(c2c(NCc3ccc(C(=O)N4c5ccccc5CC4C)cc3)c(=O)c2=O)CC1 (stereo not drawn),43*,18,10,57*,0,22,/,697 NFkB conf=39*;Gli antag conf=57*;SufuKO cytotox=0;Wnt3a cs=-35
SMILES,697 NFkB inh,Mdm2-MdmX inh,aSyn UTR inh,Gli-Sufu block,CSC inhib,Jurkat NFkB inh,Mdm2 MdmX conf,others
CCOc1ccc(-n2nnnc2SCC(=O)Nc2ccc(NC(C)=O)cc2)cc1,7,57*,8,-9,-1,-1,6,
CCOC(=O)C1CCCN(C(=O)CCNS(=O)(=O)c2cc(Br)cnc2N)C1 (stereo not drawn),12,20,14,7,-10,-12,/,
Cc1ccc(OCCn2cnc3cc([N+](=O)[O-])ccc3c2=O)cc1,34,14,2,5,3,-1,/,
COc1ccc(/C=c2\sc3nc(-c4ccccc4)c(-c4ccccc4)n3c2=O)cc1OC,5,-4,-3,-1,3,-4,/,
O=C(Nc1cccc(S(=O)(=O)Nc2ccc(Cl)cc2)c1)c1ccc(Cl)nc1,57*,35,-19,68*,19,41,/,697 NFkB conf=53*;Gli antag conf=64*;SufuKO cytotox=39*;Wnt3a cs=23
Cc1ccc[n+](CC(=O)c2ccccc2)c1,-9,-17,7,/,-8,-23,/,
N#C/C(=C\c1ccc2c(c1)OCCO2)C(=O)Nc1ccc(C(=O)O)cc1,-25,-15,-19,-33,-4,1,/,
CCCCNC(=O)c1c(N)n(/N=C/c2ccccn2)c2nc3ccccc3nc12,47*,60*,-60,/,4,-1,36,697 NFkB conf=44*;FLuc counter=72*
COc1ccc(/C=N/NC(=O)c2nc(-c3ccccc3)n(-c3ccccc3)n2)c(O)c1,-19,63*,87*,63*,/,21,66*,FLuc counter=41*;Gli antag conf=62*;SufuKO cytotox=34*;Wnt3a cs=56*
CCCNC(=O)c1ccc(N2CCC3(CC2)CC(c2cccc(Br)c2)=NO3)c(NC(=O)c2ccc(Cl)c([N+](=O)[O-])c2)c1,37*,61*,-8,5,12,11,12,697 NFkB conf=26*
CCOC(=O)c1[nH]cnc1C(=O)Nc1ccccc1OC,9,3,17,0,-4,-2,/,
O=C(CCN1C(=O)/C(=C/c2ccc(Cl)cc2)SC1=S)Nc1ccc(C(=O)O)cc1,24,6,9,-4,-1,-4,/,
O=C(CC(Cc1ccccc1)C(=O)O)Nc1ccc(F)cc1 (stereo not drawn),-7,14,-5,10,-16,-12,/,
Cc1ccc(NC(=O)C2CCN(S(=O)(=O)c3cccnc3)CC2)cc1C,3,8,18,0,-4,-2,/,

# High-throughput results (PubChem)
